Compound activity deposited in PubChem by The Scripps Research Institute Molecular Screening Center.
SMARCA2 activ: SMARCA2 (BRM) function activators, primary screen, cell-based, luminescence, high throughput; MG213 cells, MMTV-luciferase reporter, dexamethasone, overnight; activation, % at 9.1 µM; 370,000 tested, 1% active; AID 652017, 2013; in the data active means activation above about 7.8%
bovine MsrA act: bovine MsrA enzyme activators, primary screen, biochemical, absorbance, HTS; 360,000 tested, 0.3% active; activation, % at 10.6 µM; purified bovine MsrA, absorbance read-out; Methionine sulfoxide reductase A (Bos taurus); AID 602163, 2012; in the data active means activation above about 7.5%
MsrA inhibitor: bovine MsrA enzyme inhibitors, primary screen, biochemical, absorbance, HTS; Methionine sulfoxide reductase A (Bos taurus); purified bovine MsrA, absorbance read-out; inhibition, % at 15.5 µM; 360,000 tested, 0.75% active; AID 651718, 2012; in the data active means inhibition above about 4.5%
proKLK7 act: proKLK7 zymogen activators, primary screen, biochemical, fluorescence intensity; Kallikrein-7 (Homo sapiens), P49862; purified proKLK7, EDANS-DABCYL substrate fluorescence; 100% is mature enzyme control, 0% vehicle; activation, % at 7 µM; 370,000 tested, 0.9% active; AID 652039, 2013;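 active means activation above the mean of all tested compounds plus 3 SD, computed per campaign excluding outliers beyond control limits, cut at about 13% in these data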
Target sequence (P49862 whole entry, looked up): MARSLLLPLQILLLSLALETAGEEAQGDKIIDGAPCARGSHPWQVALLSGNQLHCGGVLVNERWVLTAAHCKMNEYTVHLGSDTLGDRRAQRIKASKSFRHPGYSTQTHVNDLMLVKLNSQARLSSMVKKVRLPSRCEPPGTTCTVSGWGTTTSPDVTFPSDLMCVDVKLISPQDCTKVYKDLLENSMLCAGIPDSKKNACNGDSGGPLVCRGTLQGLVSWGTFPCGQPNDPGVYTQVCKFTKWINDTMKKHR
proKLK7 act conf: proKLK7 zymogen activators, confirmation, biochemical, fluorescence intensity, triplicate; AID 686949, 2013; 3,200 tested, 68% active; purified proKLK7, EDANS-DABCYL substrate fluorescence; scaled: vehicle 0, mature enzyme 100; shares compounds with proKLK7 act; activation, % at 7 µM;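 active means activation, as change over the incubation, above the mean of all tested compounds plus 3 SD, cut at about 13% in these data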
EDANS-DABCYL int: EDANS-DABCYL substrate optical interference, artefact control for kallikrein-7 zymogen activator project, biochemical, fluorescence intensity, high throughput; shares compounds with proKLK7 act; no enzyme, 4 h; solvent 0%, active enzyme control 100%; activation, % at 7 µM; 3,200 tested, 80% active;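 active means activation above the all-compound mean plus 3 SD, ignoring values outside control-based bounds, cut at about 4.8% in these data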;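 further: value is the 4 h activation minus the activation read at time zero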
K7 EDANS ctr: counter-screen for kallikrein-7 activators: EDANS-DABCYL interference, dose response; shares compounds with proKLK7 act; EDANS-DABCYL peptide fluorescence interference, no enzyme; EC50, µM; 250 tested, 20% active;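 active means compounds that raise the fluorescence signal in this interference counterscreen, with EC50 at or below 10 µM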;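 further: intact quenched peptide substrate alone read at 355 nm excitation and 520 nm emission; signal is fluorescence gain from T0 to T4 after four hours at room temperature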
A number is an active result; n = inactive; x = no result shown. This is a sample that favours compounds with a hit; in the whole collection about 2.8% have one here.

SMILES	SMARCA2 activ	bovine MsrA act	MsrA inhibitor	proKLK7 act	proKLK7 act conf	EDANS-DABCYL int	others
CC1CCN(Cc2nnnn2CCCC(=O)NCCN2CCOCC2)CC1	n	n	n	n	x	x
CCn1c(/C=C/c2cc[n+](C)cc2)nc2ccccc21	n	n	n	57	59	62
O=C(CSc1nccc(=O)[nH]1)NC1CCCCCC1	n	n	n	60.9	n	n
CCOC(=O)C[n+]1ccc2c([nH]c3ccccc32)c1C	n	n	n	36.5	47.1	72.0
CCC(=O)N1CCc2cc(-c3csc(NC(=O)c4ccco4)n3)ccc21	n	n	n	97.8	22.3	16.4	K7 EDANS ctr=n
OCc1ccccc1-c1nc(NCC2CC2)nc2ccsc12	n	n	n	15	n	6.9
C[C@@H]1CN([C@H](C)CO)C(=O)CCCn2nncc2CO[C@H]1CN(C)C(=O)Cc1ccccc1	n	n	n	n	x	x
Cn1cc(-c2cccc3nncn23)cn1	n	n	n	n	x	x
CN(C)CCCn1c(N)c(C#N)c2nc3ccccc3nc21	n	n	n	120.7	62.7	71.5
O=C(c1ccc(Br)c(S(=O)(=O)N2CCOCC2)c1)N1CCN(C/C=C/c2ccccc2)CC1	n	n	n	n	x	x
COc1cc(F)ccc1-c1cc(C(=O)NCc2ccc(C(F)(F)F)cc2)[nH]n1	n	n	n	n	x	x
CCN(CC)CCCNc1cc(C)c(C#N)c2nc3ccccc3n12	n	n	n	69	38	40
Cc1cccc(C)c1N1C(=O)CC(N(O)c2ccccc2)C1=O (stereo not given)	n	n	n	277	224	254
COc1ccc(CC(=O)N2CCc3cc(OC)c(OC)cc3C2O)cc1OC (stereo not given)	n	n	n	14.1	n	4.1
CN(C)C=Nc1ccc2nn(-c3ccccc3)nc2c1	n	n	n	19	66	69
Cc1ccc(-n2c(SCC(=O)Nc3ccc(Oc4ccccc4)cc3)nnc2-c2cccc(C)c2)cc1	n	x	x	n	x	x
Cc1ccc(CNC(=S)Nc2ccc3c(c2)c(=O)n(C)n3Cc2cccc(C(F)(F)F)c2)cc1	n	n	n	n	x	x
CC(C)(C)NC(=O)Nc1ccc2nccnc2c1	n	n	n	64	70	77
COCCNc1ncnc2c1ncn2[C@H]1CN(Cc2ccc(-c3ccccc3)cc2)C[C@@H](CO)O1	n	n	n	n	x	x
Cc1cc(N2CCN(C(=O)Oc3ccc(-c4ccccc4)cc3)CC2)c2ccccc2n1	n	x	x	n	x	x
O=C(CSc1nncc(=O)[nH]1)NC1CCCCC1	n	n	n	n	x	x
CSc1ccc(-c2cccc3nncn23)cc1	n	n	n	21	26	25
COC(=O)c1sc2nc(C)cc(C)c2c1N	n	n	n	n	x	x
CCOCCOC(=O)C1=C(C)NC2=C(C(=O)CC(c3cccs3)C2)C1c1ccsc1 (stereo not given)	n	n	n	90	n	n
COc1ccc(/C=N/NC(=O)c2cc3c(ccc4ccccc43)o2)cc1OC	n	n	n	43	58	4.5	K7 EDANS ctr=n
SMILES	SMARCA2 activ	bovine MsrA act	MsrA inhibitor	proKLK7 act	proKLK7 act conf	EDANS-DABCYL int	others
CCOc1ccc(NC(=O)c2ccc(NC(=O)c3cn4c5c(c(N6CCN(C)CC6)c(F)cc5c3=O)OCC4C)cc2)cc1 (stereo not given)	n	n	n	43	n	8.4
CCOC(=O)N1CCN(C(=O)c2cc3ccccc3o2)CC1	n	n	n	n	x	x
CSc1ccc(NC(=O)C2(C)CCN2C(=O)Cc2ccc(C(C)(C)C)cc2)cc1 (stereo not given)	n	n	n	n	x	x
COc1cc(/C=C/C(=O)N2C(=O)c3cccc(N)c3C2=O)cc(OC)c1OC	n	n	n	21	307	297
O=C(NCc1ccccc1Cl)[C@H]1CCCN1C(=O)[C@H]1CCCN1C(=O)c1ccc(Cl)cc1	n	n	n	n	x	x
CC1(C(=O)NS(=O)(=O)C2CC2)CCCN(C(=O)Cc2ccc3ccccc3c2)C1 (stereo not given)	n	n	n	n	x	x
CN(C(=O)COC(=O)COc1ccc(Cl)cc1)C1CCCCC1	n	n	n	n	x	x
CCN(CC(=O)Nc1ccc(OC)cc1)C(=O)c1ccc2c(c1)NC(=O)CS2	n	n	n	n	x	x
O=C(CCS(=O)(=O)c1ccc(Br)cc1)Nc1ccc2c(c1)OCO2	n	n	n	n	x	x
CCOC(=O)C1=C(CSc2nc(-c3ccncc3)ccc2C#N)OC(N)=C(C#N)C1c1cccnc1 (stereo not given)	n	n	n	51.3	66.4	71.7
CC(=O)N1CCC2(CC1)CC(=O)c1cc(OCC(=O)N3CCOCC3)ccc1O2	n	n	n	62	69	65
CC1CCC2(CC1)NC(=O)N(CC(=O)Nc1ccc(N3CCCCC3)cc1)C2=O (stereo not given)	n	n	n	n	x	x
CCOC(=O)CC[C@H]1CC[C@]2(CCCN(C3CCCCC3)C2)O1	n	x	x	n	x	x
CC(C)(C)OC(=O)C(Oc1ccccc1[N+](=O)[O-])C(=O)OC(C)(C)C	n	x	n	325	217	205
CCCCn1c(N)c(N(CCOC)C(=O)COC(=O)c2ccccc2OCC)c(=O)[nH]c1=O	n	n	n	n	x	x
CC1Cc2[nH]c(=S)[nH]c(=O)c2C(c2ccc(F)cc2)O1 (stereo not given)	n	n	n	n	x	x
C=CCc1c(O)c(CC)cc2c(C)cc(=O)oc12	n	n	n	90.1	60.5	65.8
Brc1ccc(-c2cn3cccnc3n2)cc1	n	n	n	24	23	27
Cc1cc(C)c2c(N)c(C(=O)Nc3ccccc3Br)sc2n1	n	n	n	178.6	123.6	56.5
CCN(CC)C(=O)c1cc2c(=O)n3cccc(C)c3nc2n1C	n	n	n	22	15	21
COc1ccccc1NS(=O)(=O)c1cc([N+](=O)[O-])ccc1N/N=C/c1c[nH]c2ccccc12	n	n	n	n	x	x
Nc1cccc(-c2cccc3nncn23)c1	n	n	n	29	n	n
O=[N+]([O-])c1ccc(SCCc2ccncc2)cc1	n	n	n	n	x	x
Nc1ccc(-c2cnc3ccccc3n2)cc1	n	n	n	n	x	x
COc1ccc(/C=C/c2cc(C(=O)O)c3ccccc3n2)cc1	n	n	n	12.8	72.3	72.2
CCN(C(=O)c1cc2c(=O)n3ccccc3nc2n1CCCOC)C1CCCCC1	n	n	n	55	76	78
O=C1C(SCCO)=C(SCCO)C(=O)c2ccccc21	n	n	n	n	x	x
Cc1cccc(NC(=O)c2cccc(S(=O)(=O)N(C)c3ccccc3)c2)n1	n	n	n	n	x	x
CC1COc2c(N3CCN(C)CC3)c(F)cc3c(=O)c(C(=O)O)cn1c23 (stereo not given)	n	8.8	n	160	32	34
O=Cc1ccc(/C=C2\c3ccccc3C(=O)N2c2ccccc2)o1	n	x	n	33.9	62.4	59.4
